Most compounds without a hit are left out; they make up all but 4% or so of the library.
Mtb bLac sens: beta-lactam sensitization of Mtb H37Rv | M. tuberculosis H37Rv growth with meropenem, percent inhibition | inhibition, % at 25 µM | 0.27% of 330,000 active; call rule not given here;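 further: growth measured after seven days incubation then overnight dye step; 0% = bacteria only wells and 100% = bacteria with antibiotic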
GDH-TPI counter-1: GDH-TPI coupled enzyme inhibition counter-screen | GDH-TPI coupled enzyme counterscreen, NADH absorbance | inhibition, % at 4.8 µM | 1.2% of 360,000 active; in the data active means inhibition above about 30%;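 further: 0% = DMSO wells and 100% = wells lacking the enzyme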
UGM FP inh: blocks M. tuberculosis UGM enzyme. P9WIQ1. purified UGM, fluorescence polarization probe displacement. inhibition, % at 10 µM. 0.06% of 320,000 active. AID 504406; in the data active means inhibition above about 10%, passing the limit was not always enough
Target sequence (P9WIQ1 whole entry, looked up): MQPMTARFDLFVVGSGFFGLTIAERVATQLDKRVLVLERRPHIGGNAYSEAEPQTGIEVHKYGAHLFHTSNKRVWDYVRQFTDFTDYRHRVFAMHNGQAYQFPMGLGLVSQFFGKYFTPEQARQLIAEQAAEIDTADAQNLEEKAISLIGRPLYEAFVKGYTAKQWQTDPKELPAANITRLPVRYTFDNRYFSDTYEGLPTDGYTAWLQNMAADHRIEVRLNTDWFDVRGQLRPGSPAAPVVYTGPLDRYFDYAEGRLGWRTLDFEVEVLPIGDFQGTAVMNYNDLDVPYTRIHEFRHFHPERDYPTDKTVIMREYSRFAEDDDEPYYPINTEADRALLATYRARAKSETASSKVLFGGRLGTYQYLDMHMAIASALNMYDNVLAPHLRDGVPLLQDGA
RecA intein inh: Mtb RecA intein splicing inhibition; 0.75% of 290,000 active; inhibition, % (concentration not given with the values); cell-free RecA intein splicing, fluorescence; P9WHJ3; AID 2221; in the data active means inhibition above about 30%;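 further: 0% = vehicle wells and 100% = reference inhibitor control wells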
Mtb FBA inh: inhibitors of M. tuberculosis fructose-bisphosphate aldolase; P9WQA3; purified M. tuberculosis FBA, fluorescence read-out; inhibition, % at 1 µM; 2.3% of 360,000 active;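 further: 0% = vehicle and 100% = reference inhibitor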
Rv3671c inh: inhibitors of M. tuberculosis serine protease Rv3671c; inhibition, % at 5.96 µM; P9WHR9; 0.048% of 320,000 active; in the data active means inhibition above about 38%;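 further: extracellular domain of Rv3671c used as enzyme; 0% = enzyme with DMSO and 100% = no enzyme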
Mtb FBA inh conf: Mtb FBA inhibition, confirmed | inhibition, % at 1 µM | AID 651616 | 78% of 5,600 active | purified M. tuberculosis FBA, fluorescence read-out | shares compounds with Mtb FBA inh;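 further: 0% = vehicle wells and 100% = reference inhibitor wells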
GDH-TPI counter-2: counter-screen for M. tuberculosis FBA inhibitors: GDH-TPI coupled enzyme inhibition. shares compounds with Mtb FBA inh. GDH-TPI coupled enzyme counterscreen, fluorescence. inhibition, % at 1 µM. 81% of 5,600 active; in the data active means inhibition above about 10%
Numbers without * were called inactive; x = no result shown; + = active, no number. Unless noted, no stated cut-off is given here; in the data, active means inhibition above about 27%; inactive means the rest.

SMILES	Mtb bLac sens	GDH-TPI counter-1	UGM FP inh	RecA intein inh	Mtb FBA inh	Rv3671c inh	Mtb FBA inh conf	GDH-TPI counter-2
c1ccc(-c2ccc(-c3ccccc3)[nH]2)cc1	x	18.4	x	x	64.4*	x	178.2*	163.3*
CCCCCOc1ccc(/C=c2\sc3nc(=O)c(-c4ccccc4)nn3c2=O)cc1OC	-6.0	3.7	1.0	-3.9	4.8	3.9	x	x
CCOC(=O)c1nc2c(ccc3ccccc32)cc1C	20.2	3.0	-2.1	2.2	30.8*	-3.4	+	168.1*
CCNC(=O)c1cc2c(c(-c3cccc(-c4cccc(C(=O)N(C)C)c4)c3)n1)[C@@H](CCO)N(S(=O)C(C)(C)C)C2 (some centres not stated)	x	x	x	x	1.9	x	x	x
CC(NC(=O)C1=CC=CN2CCS(=O)(=O)N=C12)c1ccc(Cl)cc1Cl (configuration not stated)	-8.8	1.0	x	x	28.9*	-2.4	125.5*	94.7*
N#Cc1nc(-c2ccc(F)cc2)oc1NCCN1CCOCC1	-3.8	16.0	-0.5	2.5	46.4*	4.5	81.0*	61.8*
O=C(NCc1cccnc1)c1cccc(Cl)c1	-3.0	0.0	-0.7	-2.1	0.7	2.7	x	x
COc1ccc(CNC(=O)c2ccc(CS(=O)(=O)c3ccc(C)cc3)o2)cc1	-9.1	-5.2	3.2	-3.8	1.5	-8.6	x	x
Cc1cccc(NS(=O)(=O)c2nnc(NC(=O)c3ccc(C)c(C)c3)s2)c1	2.9	25.4	0.9	x	0.0	-23.7	x	x
COc1ccc(C(C(=O)NC2CCCCC2)N(C(=O)CCl)c2ccc(C)cc2)cc1 (configuration not stated)	7.0	12.2	2.7	-2.9	-1.7	-0.5	x	x
CCC(CO)Nc1ccn2nc(-c3cccs3)cc2n1 (configuration not stated)	x	7.5	x	x	38.8*	x	+	+
CCOc1ccc(Cl)cc1S(=O)(=O)N1CCCC1	x	-7.9	-2.6	0.3	-0.7	5.3	x	x
Cc1ccc(-c2nc(C#N)c(N3CCC(C)CC3)o2)cc1	4.0	4.1	-0.9	-1.5	67.1*	0.4	61.1*	58.5*
CN1CCN(c2ccc(CNC(=O)C3(C)Cc4c(-c5ccccc5)ccnc4O3)cc2)CC1 (configuration not stated)	x	-1.8	x	x	-3.5	x	x	x
CC(=O)Nc1cc(-c2ccc(F)cc2)cn2c(-c3ccc(S(C)(=O)=O)cc3)cnc12	x	14.7	x	x	56.6*	x	89.1*	68.7*
CCC(C)(C)n1nnnc1CN(Cc1ccco1)Cc1cc2cc3c(cc2[nH]c1=O)OCO3	4.0	14.3	-1.4	-9.8	35.4*	-2.8	90.1*	96.9*
COc1ccc(-c2nc3ncccn3c2Br)cc1	2.6	14.2	-2.8	-4.1	49.1*	-0.8	+	186.5*
Cc1c(C)c2ccc(O[C@@H]3O[C@H](CO)[C@H](O)[C@H](O)[C@H]3O)c(C)c2oc1=O	-2.9	16.0	-1.8	1.9	34.5*	x	48.7*	43.8*
Cc1cc(N)ccc1NC(=O)CN1CCCC1	-12.3	-3.5	-0.7	-4.5	-4.5	2.0	x	x
CCC(C(=O)N/N=C(\C)c1cccnc1)c1ccccc1 (configuration not stated)	10.4	7.0	1.0	2.8	0.0	8.5	x	x
CCOC(=O)c1c(C)c2c(=O)[nH]cnc2n1-c1ccccc1	1.3	8.8	-0.3	-2.2	0.3	-2.4	x	x
CCOC(=O)c1oc2nc(C)c3c(c2c1N)CC(C)(C)OC3	-8.2	0.6	3.7	0.7	34.0*	-4.4	100.4*	75.2*
C/C(=N\O)c1ccc2c3ccccc3n(C)c2c1	32.6	5.3	-0.4	0.8	43.8*	-6.0	+	168.9*
COc1ccc(CC(NC(C)=O)C(=O)NC2CCN(c3nc(C)cc(C)c3C#N)CC2)cc1OC (configuration not stated)	2.5	-0.6	1.6	2.6	31.1*	2.5	161.7*	120.9*
NC(=O)c1ccc(NC(=O)COC(=O)CC23CC4CC(CC(Br)(C4)C2)C3)cc1	0.5	13.4	2.4	x	7.2	-3.9	x	x
